According to PubChem BioAssay (Tox21):
Values joined by “and” are separate entries in the source; they are usually repeats but may differ in a detail not shown here. Equal values may be shown once. Inconclusive results are not listed. Active and inactive are the calls of the source. Unless noted, calls come from the whole dose curve.

Assays:
[1] = target: Acetylcholinesterase (Homo sapiens) (UniProt P22303); test: Acetylcholinesterase (AChE) small molecule antagonists: colormetric cell-based qHTS assay (AID 1347395); note: nearly all actives have a fitted effect of over 30% in size; note: potency is the fitted concentration of half-maximal effect
Chain of Acetylcholinesterase (Homo sapiens) (P22303 whole entry, looked up): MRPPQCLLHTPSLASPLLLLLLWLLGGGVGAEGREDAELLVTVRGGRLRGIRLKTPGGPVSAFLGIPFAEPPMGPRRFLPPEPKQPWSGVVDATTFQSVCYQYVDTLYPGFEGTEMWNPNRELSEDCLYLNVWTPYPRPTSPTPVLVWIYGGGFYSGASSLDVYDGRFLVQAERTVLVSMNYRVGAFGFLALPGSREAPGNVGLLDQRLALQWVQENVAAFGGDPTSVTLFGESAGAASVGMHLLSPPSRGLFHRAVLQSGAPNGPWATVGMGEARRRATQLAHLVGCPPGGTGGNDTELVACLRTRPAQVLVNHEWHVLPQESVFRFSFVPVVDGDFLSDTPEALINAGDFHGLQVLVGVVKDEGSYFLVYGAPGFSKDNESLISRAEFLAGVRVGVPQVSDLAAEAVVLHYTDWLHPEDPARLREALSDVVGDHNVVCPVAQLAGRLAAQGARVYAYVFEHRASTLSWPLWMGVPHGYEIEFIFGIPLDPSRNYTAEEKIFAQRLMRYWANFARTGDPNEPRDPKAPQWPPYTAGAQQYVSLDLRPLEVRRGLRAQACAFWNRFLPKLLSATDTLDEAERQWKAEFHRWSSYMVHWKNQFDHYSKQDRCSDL
Method in brief: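 SH-SY5Y cells, plated overnight at 37 C, were exposed to compounds for 30 min at 37 C and 5% CO2. Acetylthiocholine plus DTNB was then added, and thiocholine from endogenous AChE was quantified colorimetrically after 90 min at 37 C.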

[2] = target: Acetylcholinesterase (Homo sapiens) (UniProt P22303); test: Acetylcholinesterase (AChE) small molecule antagonists: enzyme-based qHTS assay (AID 1347397); conditions: Potency: AChE enzyme activity inhibition; outcome: AChE enzyme activity inhibition; note: nearly all actives have a fitted effect of over 55% in size; note: potency is the fitted concentration of half-maximal effect
Method in brief: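 Colorimetric DTNB readout of acetylthiocholine hydrolysis, 10 min at room temperature, after 30 min room-temperature exposure of 50 mU/mL recombinant human enzyme to compound; DMSO vehicle control.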

[3] = target: Acetylcholinesterase (Homo sapiens) (UniProt P22303); test: Acetylcholinesterase (AChE) small molecule antagonists: fluorescence cell-based qHTS assay (AID 1347398); conditions: Potency: AChE activity; outcome: AChE activity; note: nearly all actives have a fitted effect of over 50% in size; note: potency is the fitted concentration of half-maximal effect
Method in brief: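 Cellular AChE activity read as thiocholine from acetylthiocholine hydrolysis, detected by Thiolite Green fluorescence at 490/520 nm after 40 min at room temperature. Compounds were pre-incubated 30 min at 37 C on adherent SH-SY5Y cells.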

[4] = qHTS assay for small molecule agonists of the p53 signaling pathway - cell viability (AID 651633);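 note: p53RE-bla HCT reporter cells with a stable beta-lactamase p53 reporter; series mostly up to about 83 µM; nearly all actives have a fitted effect of over 30% in size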
Method in brief: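 Viability counter-read: CellTiter-Glo luminescence (30 min, room temperature) in the same p53RE-bla plates. These plates had been exposed to compounds for 16 h at 37 C.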

[5] = qHTS assay for small molecules that induce genotoxicity in human embryonic kidney cells expressing luciferase-tagged ATAD5 - cell viability (AID 651634); note: nearly all actives have a fitted effect of over 25% in size
Method in brief: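 Cells (HEK293T, luciferase-tagged ATAD5) are seeded at 2,000 per well, dosed with compound or DMSO vehicle, and incubated 15.5 hr at 37C and 5% CO2. CellTiter-Fluor is added for 30 min before fluorescence is measured.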

[6] = qHTS assay for small molecule disruptors of the mitochondrial membrane potential - cell viability (AID 720634);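 note: human HepG2 liver cancer cells; series mostly up to about 83 µM; nearly all actives have a fitted effect of over 20% in size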
Method in brief: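 Cytotoxicity was measured by ATP quantitation in HepG2 wells that had first been treated with compound for 1 hr and stained with m-MPI dye; CellTiter-Glo incubation was 30 min at room temperature.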

[7] = qHTS assay to test for compound auto fluorescence at 590 nm (red) in HepG2 cells (AID 720674; active = well fitted curve in the direction sought with a large enough effect in the repeat runs; an effect the other way counts as inactive or inconclusive)
Method in brief: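 Red autofluorescence (Ex/Em 540/590 nm, Rose Bengal sodium equivalents) was measured in HepG2 cells, 2,000 per well in MEM plus 10% FBS, plated overnight at 37 C. Readings were taken 1 hr after adding 23 nL compound or DMSO, at 37 C and 5% CO2.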

[8] = qHTS assay to test for compound auto fluorescence at 460 nm (blue) in HEK293 cells (AID 720678; active = well fitted curve in the direction sought with a large enough effect in the repeat runs; an effect the other way counts as inactive or inconclusive)
Method in brief: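 Triamterene serves as the blue fluorophore standard. Compound signal at 405/460 nm is read in HEK293 wells (2,000 cells, 10% dialyzed FBS) after overnight treatment at 37C.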

[9] = qHTS assay to test for compound auto fluorescence at 590 nm (red) in HEK293 cells (AID 720679; active = well fitted curve in the direction sought with a large enough effect in the repeat runs; an effect the other way counts as inactive or inconclusive)
Method in brief: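 We plated HEK293 cells in 10% dialyzed FBS medium, let them adhere for 4-5 hr, then added 23 nL compound. Overnight at 37C and 5% CO2 preceded fluorescence measurement at 540/590nm.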

[10] = qHTS assay to test for compound auto fluorescence at 535 nm (green) in HEK293 cells (AID 720680; active = well fitted curve in the direction sought with a large enough effect in the repeat runs; an effect the other way counts as inactive or inconclusive)
[11] = qHTS assay to test for compound auto fluorescence at 535 nm (green) in HEK293 cell free culture (AID 720682; active = well fitted curve in the direction sought with a large enough effect in the repeat runs; an effect the other way counts as inactive or inconclusive)
Method in brief: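 Read-out: 485/535 nm fluorescence intensity, calibrated against fluorescein. Medium only (DMEM + 10% FBS, no cells); test compound or DMSO vehicle added by pintool before plate reading.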

[12] = qHTS assay to test for compound auto fluorescence at 590 nm (red) in HEK293 cell free culture (AID 720683; active = well fitted curve in the direction sought with a large enough effect in the repeat runs; an effect the other way counts as inactive or inconclusive)
Method in brief: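 Red-channel autofluorescence of compounds in culture medium (DMEM, 10% FBS), no cells, measured at 540/590 nm. Rose Bengal sodium is the reference fluorophore for equivalence.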

[13] = qHTS assay to test for compound auto fluorescence at 590 nm (red) in HepG2 cell free culture (AID 720684; active = well fitted curve in the direction sought with a large enough effect in the repeat runs; an effect the other way counts as inactive or inconclusive)
Method in brief: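 Cell-free; medium MEM + 10% FBS; compound or DMSO added by pintool; read Ex 540/Em 590 nm; Rose Bengal sodium as red reference fluorophore.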

[14] = qHTS assay to test for compound auto fluorescence at 460 nm (blue) in HepG2 cell free culture (AID 720685; active = well fitted curve in the direction sought with a large enough effect in the repeat runs; an effect the other way counts as inactive or inconclusive)
Method in brief: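 Cell-free plates of MEM plus 10% FBS received 23 nL compound or DMSO vehicle; blue-channel (405/460 nm) intensity scored against triamterene as reference fluorophore.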

[15] = qHTS assay to test for compound auto fluorescence at 460 nm (blue) in HepG2 cells (AID 720687; active = well fitted curve in the direction sought with a large enough effect in the repeat runs; an effect the other way counts as inactive or inconclusive)
Method in brief: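 Blue-channel autofluorescence (Ex/Em 405/460 nm, triamterene-equivalent) was measured after 1 hr compound exposure at 37 C, 5% CO2. Cells were HepG2, plated overnight at 37 C in MEM plus 10% FBS.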

[16] = qHTS assay to identify small molecule antagonists of the estrogen receptor alpha (ER-alpha) signaling pathway using the BG1 cell line - cell viability counter screen (AID 743081; active = well fitted curve in the direction sought with a large enough effect in the repeat runs; an effect the other way counts as inactive or inconclusive;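 note: compound given together with 17beta-estradiol as the ER stimulus; series mostly up to about 70 µM; nearly all actives have a fitted effect of over 45% in size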)
Aromatase (Homo sapiens) = Aromatase (Homo sapiens) (UniProt P11511); test: qHTS assay to identify aromatase inhibitors (AID 743083; active = well fitted curve in the direction sought with a large enough effect in the repeat runs; an effect the other way counts as inactive or inconclusive; note: nearly all actives have a fitted effect of over 55% in size; note: potency is the fitted concentration of half-maximal effect; for activity, negative = inhibition: series mostly up to about 70 µM)
Chain of Aromatase (Homo sapiens) (P11511 whole entry, looked up): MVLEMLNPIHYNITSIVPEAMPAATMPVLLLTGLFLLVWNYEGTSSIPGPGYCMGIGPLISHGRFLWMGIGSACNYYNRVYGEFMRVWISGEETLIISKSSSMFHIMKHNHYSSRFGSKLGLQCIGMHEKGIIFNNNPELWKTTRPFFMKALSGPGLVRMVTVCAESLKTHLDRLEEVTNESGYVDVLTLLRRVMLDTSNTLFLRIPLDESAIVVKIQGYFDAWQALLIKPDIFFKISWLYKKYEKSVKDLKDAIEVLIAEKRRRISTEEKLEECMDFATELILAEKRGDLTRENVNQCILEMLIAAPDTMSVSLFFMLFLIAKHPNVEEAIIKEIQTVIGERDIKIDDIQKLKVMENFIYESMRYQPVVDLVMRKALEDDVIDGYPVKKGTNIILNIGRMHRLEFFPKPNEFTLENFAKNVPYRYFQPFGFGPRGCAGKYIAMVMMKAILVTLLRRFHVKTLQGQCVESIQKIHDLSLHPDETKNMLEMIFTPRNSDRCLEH

[17] = qHTS assay to identify aromatase inhibitors - cell viability counter screen (AID 743084; active = well fitted curve in the direction sought with a large enough effect in the repeat runs; an effect the other way counts as inactive or inconclusive;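 note: cells stimulated with testosterone during compound exposure; nearly all actives have a fitted effect of over 55% in size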)
[18] = target: Aryl hydrocarbon receptor (Homo sapiens) (UniProt P35869); test: qHTS assay to identify small molecule that activate the aryl hydrocarbon receptor (AhR) signaling pathway (AID 743085; active = well fitted curve in the direction sought with a large enough effect in the repeat runs; an effect the other way counts as inactive or inconclusive; note: nearly all actives have a fitted effect of over 15% in size; note: potency is the fitted concentration of half-maximal effect)
Chain of Aryl hydrocarbon receptor (Homo sapiens) (P35869 whole entry, looked up): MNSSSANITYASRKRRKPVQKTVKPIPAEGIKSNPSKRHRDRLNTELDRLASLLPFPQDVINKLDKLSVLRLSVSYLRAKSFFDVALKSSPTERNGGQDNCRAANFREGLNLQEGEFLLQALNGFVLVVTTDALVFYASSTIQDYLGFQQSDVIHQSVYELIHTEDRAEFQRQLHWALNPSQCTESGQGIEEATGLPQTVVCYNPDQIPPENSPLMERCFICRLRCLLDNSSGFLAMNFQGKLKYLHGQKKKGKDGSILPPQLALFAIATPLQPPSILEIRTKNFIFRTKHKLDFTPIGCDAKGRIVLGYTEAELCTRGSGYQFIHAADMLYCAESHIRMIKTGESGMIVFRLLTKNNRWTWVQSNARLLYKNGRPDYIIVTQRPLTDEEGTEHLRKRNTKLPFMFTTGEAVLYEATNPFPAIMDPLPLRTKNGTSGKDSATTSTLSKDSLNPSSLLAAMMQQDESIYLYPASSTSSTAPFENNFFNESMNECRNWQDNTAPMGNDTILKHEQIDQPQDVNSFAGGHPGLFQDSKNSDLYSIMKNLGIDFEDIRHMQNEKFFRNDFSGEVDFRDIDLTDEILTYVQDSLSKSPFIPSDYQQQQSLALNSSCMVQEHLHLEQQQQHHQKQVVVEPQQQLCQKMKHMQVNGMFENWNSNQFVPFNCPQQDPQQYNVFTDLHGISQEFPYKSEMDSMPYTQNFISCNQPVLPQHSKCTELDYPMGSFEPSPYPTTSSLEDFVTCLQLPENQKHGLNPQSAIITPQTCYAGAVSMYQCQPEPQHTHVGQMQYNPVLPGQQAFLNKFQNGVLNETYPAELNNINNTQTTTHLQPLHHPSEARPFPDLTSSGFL
Method in brief: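 HepG2 cells (HG2L7.5c1) stably carrying a firefly luciferase reporter driven by 20 dioxin responsive elements were exposed to compound for 24 h at 37C after a 5 h settling period; luminescence rise (ONE-Glo) indicated activation.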

[19] = qHTS assay for small molecules that induce genotoxicity in human embryonic kidney cells expressing luciferase-tagged ATAD5 (AID 651632; active = well fitted curve in the direction sought with a large enough effect in the repeat runs; an effect the other way counts as inactive or inconclusive; note: nearly all actives have a fitted effect of over 15% in size)
Method in brief: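 Cells were seeded at 2,000 per well, dosed with compound, and incubated 16 hr at 37C in 5% CO2. Luciferase activity was then quantified after a 30 min room-temperature incubation with Amplite.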
% is set by controls: 0 for no effect and ±100 for the full control effect.

CCOc1ccc2nc(N)sc2c1
inactive: Potency [1] | Potency [2] | Potency [3]

Cc1cccc(C(C)c2cnc[nH]2)c1C (stereo unspecified)
active: Potency (Aromatase (Homo sapiens)) 29.8 µM | Potency [18] 11.9 µM
inactive: Potency [4] | Potency [5] | Potency [6] | outcome [7] | Potency [8] | outcome [9] | Potency [10] | Potency [11] | outcome [12] | outcome [13] | Potency [14] | Potency [15] | Potency [16] | Potency [17]

NCC(O)c1cccc(O)c1 (stereo unspecified)
inactive: Potency [19] | Potency [4] | Potency [5] | Potency [6] | outcome [7] | Potency [8] | outcome [9] | Potency [10] | Potency [11] | outcome [12] | outcome [13] | Potency [14] | Potency [15] | Potency [16] | Potency (Aromatase (Homo sapiens)) | Potency [17] | Potency [18]

COc1ccc(-c2nc3ccc(C4=NNC(=O)CC4C)cc3[nH]2)cc1 (stereo unspecified)
inactive: Potency [1] | Potency [2]

O=S(=O)(c1cccc2cnccc12)N1CCCNCC1
inactive: Potency [1] | Potency [2] | Potency [3]

CCCC(=O)Nc1ccc(OCC(O)CNC(C)C)c(C(C)=O)c1 (stereo unspecified)
inactive: Potency [1] | Potency [2] | Potency [3]

CCN(CCO)c1cccc(C)c1
inactive: Potency [1] | Potency [2] | Potency [3]

CC(C)(C)c1ccc(C(O)CCCN2CCC(C(O)(c3ccccc3)c3ccccc3)CC2)cc1 (stereo unspecified)
inactive: Potency [1] | Potency [2] | Potency [3]

O=C1CN(/N=C/c2ccc([N+](=O)[O-])o2)C(=O)N1
inactive: Potency [1] | Potency [2] | Potency [3]

COc1ccc(OC)c(C(O)CNC(=O)CN)c1 (stereo unspecified)
inactive: Potency [1] | Potency [2] | Potency [3]

O=C(O)c1cccc(Cl)c1Cl
inactive: Potency [1] | Potency [2] | Potency [3]

Cc1cc(S(=O)(=O)O)c(N)cc1Cl
inactive: Potency [1] | Potency [2] | Potency [3]

O=C(O)CCC(=O)C(=O)O
inactive: Potency [1] | Potency [2] | Potency [3]

CC(C)NC[C@@H](O)COc1ccc(CC(N)=O)cc1
inactive: Potency [1] | Potency [2] | Potency [3]

CCOC(=O)N1CCC(=C2c3ccc(Cl)cc3CCc3cccnc32)CC1
inactive: Potency [1] | Potency [2] | Potency [3]

CCN[C@@H]1C[C@H](N)[C@@H](OC2OC(CN)=CCC2N)[C@H](O)[C@H]1O[C@H]1OC[C@](C)(O)[C@H](NC)[C@H]1O (stereo partly specified)
inactive: activity, negative = inhibition [1] 0.264% [at 0.435 µM] | activity change, negative = inhibition [2] 0.139% [at 0.435 µM] | activity change, negative = inhibition [3] 7.61% [at 0.439 µM]

CC(C)(C)c1cc(Cc2cc(C(C)(C)C)c(O)c(C(C)(C)C)c2)cc(C(C)(C)C)c1O
inactive: Potency [1] | Potency [2] | Potency [3]

CN/C(=C\[N+](=O)[O-])NCCSCc1csc(CN(C)C)n1
active: Potency [1] 11.2 µM and 13.8 µM | Potency [2] 35.6 µM and 27.5 µM | Potency [3] 35.6 µM

O=C(O)Cc1c[nH]c2ccccc12
inactive: Potency [1] | Potency [2] | Potency [3]

O=C1CCc2ccccc2O1
inactive: Potency [1] | Potency [2] | Potency [3]

O=C(O)Cc1ccc(Cl)cc1Cl
inactive: Potency [1] | Potency [2] | Potency [3]

CCCCCCCCCO
inactive: Potency [1] | Potency [2] | Potency [3]

CCc1ccccc1O
inactive: Potency [1] | Potency [2] | Potency [3]

CC(C)(C)c1cc(O)c(C(C)(C)C)cc1O
inactive: Potency [1] | Potency [2] | Potency [3]

COc1ccc(C(=O)c2ccccc2)c(O)c1
inactive: Potency [1] | Potency [2] | Potency [3]

O=NN(CCCl)C(=O)NC1CCCCC1
inactive: Potency [1] | Potency [2] | Potency [3]

CC(C)c1nnc2ccc(-c3ocnc3-c3cc(F)ccc3F)cn12
inactive: Potency [1] | Potency [2] | Potency [3]

CCNc1ccccc1
inactive: Potency [1] | Potency [2] | Potency [3]

CCc1ccccc1
inactive: Potency [1] | Potency [2] | Potency [3]

c1ccc(OCc2ccc(CCCN3CCOCC3)cc2)cc1
inactive: Potency [1] | Potency [2] | Potency [3]

C[Si](C)O[Si](C)C
inactive: Potency [1] | Potency [2] | Potency [3]

CCc1c(C(=O)O)c(=O)cnn1-c1ccc(Cl)cc1
inactive: Potency [1] | Potency [2] | Potency [3]

CCCCCCCCCCCCCCCCO
inactive: Potency [1] | Potency [2] | Potency [3]

CN1CCC(=C2c3ccccc3C=Cc3ccccc32)CC1
inactive: Potency [1] | Potency [2] | Potency [3]

CCCCCCCCSCCO
inactive: Potency [1] | Potency [2] | Potency [3]

c1coc(CNc2ncnc3nc[nH]c23)c1
inactive: Potency [1] | Potency [2] | Potency [3]

CC1(C)[C@H](C(=O)O)N2C(=O)C[C@H]2S1(=O)=O
inactive: Potency [1] | Potency [2] | Potency [3]

CN(C)C(=O)C(CCN1CCC(O)(c2ccc(Cl)cc2)CC1)(c1ccccc1)c1ccccc1
inactive: Potency [1] | Potency [2] | Potency [3]

CC(C)NCC(O)COc1ccc(CC(N)=O)cc1 (stereo unspecified)
inactive: Potency [1] | Potency [2] | Potency [3]

N[C@@H](CSSC[C@H](N)C(=O)O)C(=O)O
inactive: activity, negative = inhibition [1] 3.18% [at 0.435 µM] | activity change, negative = inhibition [2] 0.405% [at 0.435 µM] | activity change, negative = inhibition [3] 2.04% [at 0.439 µM]

Oc1ccc2cc(SSc3ccc4cc(O)ccc4c3)ccc2c1
inactive: Potency [1] | Potency [2] | Potency [3]

CN(C)CCCN1c2ccccc2Sc2ccc(C(F)(F)F)cc21
inactive: Potency [1] | Potency [2] | Potency [3]

O=[N+]([O-])c1ccc(O)cc1C(F)(F)F
inactive: Potency [1] | Potency [2] | Potency [3]

C1CC(COCC2CO2)CCC1COCC1CO1 (stereo unspecified)
inactive: Potency [1] | Potency [2] | Potency [3]

Cc1cc(O)c(C(C)(C)C)cc1Sc1cc(C(C)(C)C)c(O)cc1C
inactive: Potency [1] | Potency [3]
active: Potency [2] 28.2 µM
